Laboratory results as given in PubChem BioAssay AID485367 (National Center for Advancing Translational Sciences (NCATS), 2010).
Out of some 330,000 compounds screened, about 560 (0.17%) were called active. Roughly 1% stayed inconclusive and do not appear here. Calls follow the shape of the dose curve; as a rule, active = well fitted inhibition curve with a large enough effect; inconclusive = small, poorly fitted or top-dose-only effect, or effect the other way; inactive = flat fitted curve, though single readings scatter. What follows is part of a selection rich in actives, with near analogues and random picks from the rest.

Biological target: ATP-dependent 6-phosphofructokinase (Trypanosoma brucei brucei) (UniProt O15648)
Sequence (O15648 whole entry, looked up): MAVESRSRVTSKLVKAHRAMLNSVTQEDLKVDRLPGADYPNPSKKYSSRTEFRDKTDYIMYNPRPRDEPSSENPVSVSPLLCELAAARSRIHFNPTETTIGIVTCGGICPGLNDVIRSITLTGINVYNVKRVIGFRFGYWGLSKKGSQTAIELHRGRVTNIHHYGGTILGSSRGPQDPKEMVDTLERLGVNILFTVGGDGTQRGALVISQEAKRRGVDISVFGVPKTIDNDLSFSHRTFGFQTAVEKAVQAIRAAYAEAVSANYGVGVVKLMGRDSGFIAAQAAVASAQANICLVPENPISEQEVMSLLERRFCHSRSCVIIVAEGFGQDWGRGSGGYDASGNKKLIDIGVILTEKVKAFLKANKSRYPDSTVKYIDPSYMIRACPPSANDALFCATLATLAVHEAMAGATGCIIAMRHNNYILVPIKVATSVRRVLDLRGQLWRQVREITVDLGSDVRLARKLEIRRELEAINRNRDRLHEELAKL
Assay: qHTS Assay to Find Inhibitors of T. brucei phosphofructokinase; also: nearly all actives have a fitted effect of over 60% in size;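 as to activity, negative = inhibition: 0% = uninhibited 1x PFK enzyme wells and -100% = no-enzyme wells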
Settings: T. brucei PFK, ADP-Glo luminescence; series mostly up to 57.5 µM; activity, negative = inhibition: at the top concentration
Procedure, shortened: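 Activity is normalized to no-enzyme wells (full inhibition) and 1.25 nM enzyme wells (no inhibition). Reaction: 0.5 mM F6P, 0.1 mM ATP, 45 min RT, ADP-Glo luminescence; concentration-response curves fitted and classed by quality.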
Potency is read from the fitted curve at half-maximal effect.

Compound	activity, negative = inhibition	Potency
CC(C)c1ccc(NC(=O)Cn2ncc3ccccc32)cc1	2.07% (inactive)	–
Cc1ccc(C(CC(=O)O)NC(=O)c2ccc(S(=O)(=O)N3CCCC3)cc2)cc1 (centres undefined)	-3.41% (inactive)	–
CCCCc1nnc(NC(=O)CS(=O)(=O)Cc2ccccc2)s1	4.44% (inactive)	–
Cc1cccc(CCNS(=O)(=O)c2ccc(S(=O)(=O)NC3CCCC3)cc2)c1	0.864% (inactive)	–
O=C1CSC(=S)N1c1ccc(O)cc1	-1.23% (inactive)	–
O=C1CSc2ccc(C(=O)NCc3ccccn3)cc2N1	-9.69% (inactive)	–
CCOC(=O)c1c(/N=C/C2C(=O)CC(C)(C)CC2=O)sc(C)c1C	2.63% (inactive)	–
COCc1ccc(C(=O)N2CCc3c([nH]c4ccccc34)C2c2ccccn2)s1 (centres undefined)	-0.831% (inactive)	–
COc1cccc(S(=O)(=O)NCc2ccc(C(=O)NCc3ccccn3)cc2)c1	-1.83% (inactive)	–
Cc1nn(Cc2ccc(Cl)c(Cl)c2)c(C)c1NC(=O)c1cc(C2CC2)on1	–	9.53 µM (active)
COCCOC(=O)c1c(C)oc2cc(Br)c(OCC(N)=O)cc12	-0.993% (inactive)	–
C=CCn1cc(-c2cccc(C(F)(F)F)c2)cc(C#N)c1=O	-1.02% (inactive)	–
NS(=O)(=O)c1ccc(CCNC(=S)Nc2ccc(S(N)(=O)=O)cc2)cc1	-9.91% (inactive)	–
O=[N+]([O-])c1ccc(N2CCN(c3ccc(O)cc3)CC2)c(Cl)c1	2.76% (inactive)	–
COC(=O)c1ccc(COc2ccc(/C=C/C(=O)c3ccc(OC)c(CSCC(=O)O)c3)cc2OC)cc1	–	4.78 µM (active)
CCCCC(CC(C)O)c1n[nH]c(=S)n1-c1ccccc1 (centres undefined)	1.94% (inactive)	–
COC(=O)CNC(=O)c1ccc2c(c1)S(=O)(=O)c1ccccc1C2=O	-1.45% (inactive)	–
CCN(CC(=O)Nc1cccc(S(=O)(=O)N2CCCCC2)c1)Cc1ccccc1	3.5% (inactive)	–
O=C(COC(=O)/C=C/c1ccc(OC(F)F)cc1)NC1CCCCC1	6.89% (inactive)	–
COc1cc(N2C(=O)CSC2=S)cc(OC)c1OC	-8.25% (inactive)	–
O=c1oc2ccccc2c(CNc2ccccc2)c1[N+](=O)[O-]	1.56% (inactive)	–
CC1CCC(N2CC(=O)N(Cc3ccc4c(c3)OCO4)C(c3ccc(F)cc3)C2=O)CC1 (centres undefined)	-0.311% (inactive)	–
S=c1[nH]c2ccccc2c2ccccc12	-0.408% (inactive)	–
C=CCn1c(C23CC4CC(CC(C4)C2)C3)n[nH]c1=S	-0.991% (inactive)	–
Cn1c2cc(B(O)O)sc2c2cnn(Cc3ccccc3F)c(=O)c21	-19.7% (inactive)	–
CCCCN1C(=O)C(C)=C(C)C1OCCc1ccc(OC)c(OC)c1 (centres undefined)	-0.0022% (inactive)	–
COc1cccc(N=c2oc3c(C)ncc(CO)c3cc2C(N)=O)c1	-0.59% (inactive)	–
Cc1ccc(C(C[N+](=O)[O-])c2c(C)cc3ccccn23)cc1 (centres undefined)	-0.525% (inactive)	–
Cc1ccc(N2C(=O)C(CC(=O)Nc3cccc(F)c3)N(CCc3ccncc3)C2=O)cc1 (centres undefined)	-1.36% (inactive)	–
